According to PubChem BioAssay (NCATS):
“And” between values parts separate entries of the source, which are not always exact repeats. Identical values can stand only once. Inconclusive results are not listed. Where a call stands in place of a potency, no number is given. A number with no mark means an inactive call. The source made the active and inactive calls. Calls follow the shape of the dose curve; as a rule, active = well fitted inhibition curve with a large enough effect; inconclusive = small, poorly fitted or top-dose-only effect; inactive = flat fitted curve, though single readings scatter.

Key:
FAB9 = test: qHTS profiling for inhibitors of Plasmodium falciparum proliferation (AID 504749); also: potency is read from the fitted curve at half-maximal effect; settings: P. falciparum in erythrocytes, SYBR Green DNA, 72 h; series mostly up to 28.7 µM
Summary of the method: (§1)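 Each compound contacts P. falciparum-infected red blood cells for 72 h at 37 C; lysis buffer (Tris, EDTA, saponin, Triton X, SYBR Green I) is added and fluorescence measured next morning; values normalized to controls.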

HB3 = test: as above; settings: P. falciparum in erythrocytes, SYBR Green DNA, 72 h; series mostly up to 28.7 µM
Summary of the method: as §1

JCK = test: as above; settings: P. falciparum in erythrocytes, SYBR Green DNA, 72 h; series mostly up to 28.7 µM
Summary of the method: as §1

N140 = test: as above; settings: P. falciparum in erythrocytes, SYBR Green DNA, 72 h; series mostly up to 28.7 µM
Summary of the method: as §1

PAD = test: as above; settings: P. falciparum in erythrocytes, SYBR Green DNA, 72 h; series mostly up to 28.7 µM
Summary of the method: as §1

PC15 = test: as above; settings: P. falciparum in erythrocytes, SYBR Green DNA, 72 h; series mostly up to 28.7 µM
Summary of the method: as §1

PC49 = test: as above; settings: P. falciparum in erythrocytes, SYBR Green DNA, 72 h; series mostly up to 28.7 µM
Summary of the method: as §1

SC27B = test: as above; settings: P. falciparum in erythrocytes, SYBR Green DNA, 72 h; series mostly up to 28.7 µM
Summary of the method: as §1

W2 = test: as above; settings: P. falciparum in erythrocytes, SYBR Green DNA, 72 h; series mostly up to 28.7 µM
Summary of the method: as §1

CRL-7250 = normal cell line; test: Cytotoxic Profiling of Annotated Libraries Using Quantitative High-Throughput Screening (AID 1296008); settings: Five cell lines viability, CellTiter-Glo ATP luminescence, 48-72 h; max response: stronger effect = lower value
Summary of the method: (§2)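 Cells exposed to compounds for 48 or 72 hr at 37 degrees Celsius. Viability read as ATP-coupled luminescence with CellTiter-Glo after 10 min at room temperature.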

HEK293 = test: as above; settings: Five cell lines viability, CellTiter-Glo ATP luminescence, 48-72 h; max response: stronger effect = lower value
Summary of the method: as §2

HaCat = test: as above; settings: Five cell lines viability, CellTiter-Glo ATP luminescence, 48-72 h; max response: stronger effect = lower value
Summary of the method: as §2

GB4 = test: qHTS profiling for inhibitors of Plasmodium falciparum proliferation (AID 504749); also: potency is read from the fitted curve at half-maximal effect; settings: P. falciparum in erythrocytes, SYBR Green DNA, 72 h; series mostly up to 28.7 µM
Summary of the method: as §1

ICS = test: as above; settings: P. falciparum in erythrocytes, SYBR Green DNA, 72 h; series mostly up to 28.7 µM
Summary of the method: as §1

P93_24 = test: as above; settings: P. falciparum in erythrocytes, SYBR Green DNA, 72 h; series mostly up to 28.7 µM
Summary of the method: as §1

P94_40 = test: as above; settings: P. falciparum in erythrocytes, SYBR Green DNA, 72 h; series mostly up to 28.7 µM
Summary of the method: as §1

PC26 = test: as above; settings: P. falciparum in erythrocytes, SYBR Green DNA, 72 h; series mostly up to 28.7 µM
Summary of the method: as §1

TAB109 = test: as above; settings: P. falciparum in erythrocytes, SYBR Green DNA, 72 h; series mostly up to 28.7 µM
Summary of the method: as §1

TAB113 = test: as above; settings: P. falciparum in erythrocytes, SYBR Green DNA, 72 h; series mostly up to 28.7 µM
Summary of the method: as §1

TAB165 = test: as above; settings: P. falciparum in erythrocytes, SYBR Green DNA, 72 h; series mostly up to 28.7 µM
Summary of the method: as §1
Also: nearly all actives have a fitted effect of over 60% in size.

## CCOC(CN1CCN(CC(C)C(=O)c2ccccc2)CC1)c1ccccc1 (stereo unspecified)
FAB9
  Potency: inactive
HB3
  Potency: inactive
JCK
  Potency: inactive
N140
  Potency: inactive
PAD
  Potency: inactive
PC15
  Potency: inactive
PC49
  Potency: inactive
SC27B
  Potency: inactive
W2
  Potency: 10.7 µM (active)
CRL-7250
  max response: -5.72%
HEK293
  max response: -4.15%
HaCat
  max response: -8.79%
  outcome: inactive

## O=C(O)COc1nn(Cc2ccccc2)c2ccccc12
FAB9
  Potency: inactive
GB4
  Potency: inactive
HB3
  Potency: inactive
ICS
  Potency: inactive
JCK
  Potency: inactive
N140
  Potency: inactive
P93_24
  Potency: inactive
P94_40
  Potency: inactive
PAD
  Potency: inactive
PC15
  Potency: inactive
PC26
  Potency: inactive
PC49
  Potency: inactive
SC27B
  Potency: inactive
TAB109
  Potency: inactive
TAB113
  Potency: inactive
TAB165
  Potency: inactive
CRL-7250
  max response: -2.07%
HEK293
  outcome: inactive
HaCat
  outcome: inactive

## CN1[C@@H]2CC[C@H]1CC(OC(=O)C(O)c1ccccc1)C2 (stereo partly specified)
CRL-7250
  max response: 1.28%
HEK293
  max response: -8.16%
HaCat
  outcome: inactive

## C=CCn1c(=O)n([C@@H]2O[C@H](CO)[C@@H](O)[C@H]2O)c2nc(N)[nH]c(=O)c21
CRL-7250
  max response: -6.63%
HEK293
  outcome: inactive
HaCat
  outcome: inactive

## C[C@@H]1CC[C@@]2(OC1)O[C@H]1C[C@H]3[C@@H]4CC[C@H]5C[C@@H](O)CC[C@]5(C)[C@H]4CC(=O)[C@]3(C)[C@H]1[C@@H]2C
CRL-7250
  outcome: inactive
HEK293
  outcome: inactive
HaCat
  outcome: inactive

## N[C@H](C(=O)O)c1ccc(O)cc1
CRL-7250
  max response: 3.21%
HEK293
  outcome: inactive
HaCat
  outcome: inactive

## COc1ccc2[nH]c(S(=O)Cc3ncc(C)c(OC)c3C)nc2n1 (stereo unspecified)
ICS
  Potency: 7.94 µM (active)
N140
  Potency: 6.31 µM (active)
P93_24
  Potency: 7.94 µM (active)
P94_40
  Potency: 8.91 µM (active)
PAD
  Potency: 4.47 µM (active)
PC49
  Potency: 7.94 µM (active)
SC27B
  Potency: 8.91 µM (active)
TAB109
  Potency: 8.91 µM (active)
TAB113
  Potency: 8.91 µM (active)
TAB165
  Potency: 7.94 µM (active)
W2
  Potency: 9.53 µM (active)
CRL-7250
  outcome: inactive
HEK293
  outcome: inactive
HaCat
  max response: -5.32%
  outcome: inactive

## OC[C@H]1O[C@@H](O[C@@H]2[C@@H](CO)O[C@](O)(CO)[C@H]2O)[C@H](O)[C@@H](O)[C@H]1O
CRL-7250
  max response: -1.41%
HEK293
  outcome: inactive
HaCat
  outcome: inactive

## O=C1N=C(O)CN1/N=C/c1ccc(-c2ccc([N+](=O)[O-])cc2)o1
CRL-7250
  outcome: inactive
HEK293
  max response: -11.3%
HaCat
  outcome: inactive

## c1ccc2c(CC3=NCCN3)cccc2c1
CRL-7250
  max response: -1.39%
HEK293
  outcome: inactive
HaCat
  max response: -1.06%

## CC(COc1ccccc1)NC(C)C(O)c1ccc(O)cc1 (stereo unspecified)
CRL-7250
  max response: -14.7%
HEK293
  outcome: inactive
HaCat
  max response: -5.97%

## CC(=O)Nc1ccc(/C=N/NC(N)=S)cc1
FAB9
  Potency: inactive
GB4
  Potency: inactive
HB3
  Potency: inactive
ICS
  Potency: inactive
JCK
  Potency: inactive
N140
  Potency: inactive
P93_24
  Potency: inactive
P94_40
  Potency: inactive
PAD
  Potency: inactive
PC15
  Potency: inactive
PC26
  Potency: inactive
PC49
  Potency: inactive
SC27B
  Potency: inactive
TAB109
  Potency: inactive
TAB113
  Potency: inactive
TAB165
  Potency: inactive
W2
  Potency: inactive
CRL-7250
  outcome: inactive
HEK293
  max response: 0.104%
HaCat
  outcome: inactive

## COc1cc2[nH]c(=O)[nH]c(=O)c2cc1OC
FAB9
  Potency: inactive
GB4
  Potency: inactive
HB3
  Potency: inactive
ICS
  Potency: inactive
JCK
  Potency: inactive
N140
  Potency: inactive
P93_24
  Potency: inactive
P94_40
  Potency: inactive
PAD
  Potency: inactive
PC15
  Potency: inactive
PC26
  Potency: inactive
PC49
  Potency: inactive
SC27B
  Potency: inactive
TAB109
  Potency: inactive
TAB113
  Potency: inactive
TAB165
  Potency: inactive
W2
  Potency: inactive
CRL-7250
  outcome: inactive
HEK293
  outcome: inactive
HaCat
  outcome: inactive

## CC1(C)[C@@H]2CC[C@@]1(C)C(=O)C2
FAB9
  Potency: inactive
GB4
  Potency: inactive
HB3
  Potency: inactive
ICS
  Potency: inactive
JCK
  Potency: inactive
N140
  Potency: inactive
P93_24
  Potency: inactive
P94_40
  Potency: inactive
PAD
  Potency: inactive
PC15
  Potency: inactive
PC26
  Potency: inactive
PC49
  Potency: inactive
SC27B
  Potency: inactive
TAB109
  Potency: inactive
TAB113
  Potency: inactive
TAB165
  Potency: inactive
W2
  Potency: inactive
CRL-7250
  outcome: inactive
HEK293
  outcome: inactive
HaCat
  outcome: inactive

## Nc1nc2c(ncn2CCC(CO)CO)c(=O)[nH]1
FAB9
  Potency: inactive
GB4
  Potency: inactive
HB3
  Potency: inactive
ICS
  Potency: inactive
JCK
  Potency: inactive
N140
  Potency: inactive
P93_24
  Potency: inactive
P94_40
  Potency: inactive
PAD
  Potency: inactive
PC15
  Potency: inactive
PC26
  Potency: inactive
PC49
  Potency: inactive
SC27B
  Potency: inactive
TAB109
  Potency: inactive
TAB113
  Potency: inactive
TAB165
  Potency: inactive
W2
  Potency: inactive
CRL-7250
  max response: -22.4% and -4.66%
HEK293
  max response: -4.76% and -4.47%
HaCat
  outcome: inactive
